The record followed here is PubChem BioAssay (Tox21).

Test [1] is described as follows: qHTS assay to identify small molecule antagonists of the vitamin D receptor (VDR) signaling pathway - cell viability counter screen (AID 743225). For viability change, negative = cytotoxic: % is set by controls: 0 for no effect and ±100 for the full control effect. Note: nearly all actives have a fitted effect of over 50% in size. Note: potency is the fitted concentration of half-maximal effect. In a few lines:
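VDR-UAS-bla HEK 293T cells were plated and incubated 4 h at 37C, then dosed with compound plus 3 nM (final) 1-alpha,25-dihydroxyvitamin D3 for 16 h. After the 2 h beta-lactamase read, viability in the same wells was read as CellTiter-Glo luminescence after 30 min at room temperature.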

A short description of test [2]: qHTS assay to identify small molecule agonists of the NFkB signaling pathway - cell viability counter screen (AID 1159515; calls by dose curve; note: % is set by controls: 0 for no effect and ±100 for the full control effect; nearly all actives have a fitted effect of over 55% in size). In a few lines: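 Viability in NFkB-bla ME-180 cells was measured by CellTiter-Glo luminescence, 30 min room temperature, in wells already treated 5 hr with compounds and read for reporter FRET.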
The nature of test [3]: qHTS assay to identify small molecule agonists of the endoplasmic reticulum stress response signaling pathway (AID 1159516; active = well fitted activation curve with a large enough effect in the signal ratio in the repeat runs, not every such curve was filed as active; the % refers to the signal ratio; note: % is set by controls: 0 for no effect and ±100 for the full control effect). In a few lines:
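ER stress element reporter (bla) in HeLa. 1,500 cells/well, overnight attachment; 5 hr compound; 2 hr RT substrate; dual-emission fluorescence.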

Test [4] can be described thus: qHTS assay to identify small molecule agonists of the endoplasmic reticulum stress response signaling pathway - cell viability counter screen (AID 1159517; calls by dose curve; note: % is set by controls: 0 for no effect and ±100 for the full control effect; nearly all actives have a fitted effect of over 50% in size). The procedure, abridged: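 HeLa cells carrying an ESRE-driven beta-lactamase reporter receive compound for 5 hr at 37 C. Cell viability is then gauged with CellTiter-Glo by luminescence, 30 min at room temperature.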

Test [5] in a line: qHTS assay to identify small molecule agonists of the AP-1 signaling pathway - cell viability counter screen (AID 1159525; calls by dose curve; note: nearly all actives have a fitted effect of over 55% in size; note: potency is the fitted concentration of half-maximal effect). The procedure, abridged: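 Luminescent ATP readout (Cell Titer Glo, 30 min RT), normalised to DMSO and tetra n-octyl ammonium bromide controls. Cells were ME-180 AP-1-bla in 0.5% dialyzed FBS Opti-MEM, with a 5 h, 37 °C compound exposure.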
The target of test [6] is Retinoic acid receptor RXR-alpha (Homo sapiens) (UniProt P19793). Briefly: qHTS assay to identify small molecule agonists of the RXR signaling pathway (AID 1159527; calls by dose curve; note: % is set by controls: 0 for no effect and ±100 for the full control effect; nearly all actives have a fitted effect of over 35% in size). In a few lines:
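GeneBLAzer RXR-alpha-UAS-bla HEK 293T cells in 2% charcoal-stripped FBS medium were exposed to compounds for 16 hr at 37 C in agonist mode. Beta-lactamase reporter read as 460/530 nm FRET ratio after 2 hr substrate loading.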

Test [7] can be described thus: qHTS assay to identify small molecule agonists of the RXR signaling pathway - cell viability counter screen (AID 1159529). For activity change, negative = cytotoxicity: % is set by controls: 0 for no effect and ±100 for the full control effect. Note: nearly all actives have a fitted effect of over 50% in size. Note: potency is the fitted concentration of half-maximal effect. In a few lines: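 RXR-alpha-UAS-bla HEK 293T cells in medium with 2% charcoal-stripped FBS were pre-incubated 5 hr, then compound-treated 16 hr at 37 C. Viability was read by CellTiter-Glo luminescence in the same wells as the beta-lactamase assay, with tetraoctyl ammonium bromide as positive control.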

Test [8] in a line: qHTS assay to identify small molecule antagonists of the retinoid acid receptor (RAR) signaling pathway - cell viability counter screen (AID 1159551). Note: % is set by controls: 0 for no effect and ±100 for the full control effect; nearly all actives have a fitted effect of over 35% in size. The procedure, abridged: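 Following overnight attachment, C3RL4 reporter cells received DMSO-dissolved compounds and then retinol (1 uM final). Six hours later at 37 C, ATP content was measured by CellTiter-Glo luminescence.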

Test [9] can be described thus: qHTS assay to identify small molecule agonists of the retinoic acid receptor (RAR) signaling pathway (AID 1159553). Note: potency is the fitted concentration of half-maximal effect. Particulars: C3RL4 RARE luciferase reporter, agonist, 6 h; activation: at 73.3 µM (top of the series) unless noted. In a few lines: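 Cell line C3RL4, RARE luciferase reporter. Treatment: compounds in DMSO, 6 hr, 37 C, 5% CO2, after overnight plating. Detection: luminescence, 30 min RT after reagent.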

Test [10] in a line: qHTS assay to identify small molecule agonists of the vitamin D receptor (VDR) signaling pathway - cell viability counter screen (AID 743224). Note: % is set by controls: 0 for no effect and ±100 for the full control effect; nearly all actives have a fitted effect of over 50% in size. The procedure, abridged: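 VDR-bla cell line, quantitative HTS format; 16 h compound incubation (37C, 5% CO2); ATP-based CellTiter-Glo luminescence measured in the reporter assay wells.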
Test [11] has as its target Nuclear receptor ROR-gamma (Homo sapiens) (UniProt P51449). Kind of test: qHTS assay to identify small molecule antagonists of the retinoid-related orphan receptor gamma (ROR-gamma) signaling pathway (AID 1159521; note: nearly all actives have a fitted effect of over 50% in size; note: potency is the fitted concentration of half-maximal effect). In a few lines:
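Tet-on ROR-gamma CHO cells with ROR response element-luciferase reporter; compounds added 2 hr before 1 uM doxycycline induction, then 16 hr at 37 C. Antagonism scored as decreased ONE-Glo luminescence.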

A short description of test [12]: qHTS assay to identify small molecule agonists of the AP-1 signaling pathway (AID 1159526; calls by dose curve; note: % is set by controls: 0 for no effect and ±100 for the full control effect).
Test [13] is described as follows: qHTS assay to identify small molecule antagonists of the retinoic acid receptor (RAR) signaling pathway (AID 1159552). The procedure, abridged:
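Retinol signaling pathway inhibitors screened in C3RL4 RARE-luciferase reporter cells seeded overnight at 37 C, then compounds added with 1 uM (final) retinol as pathway substrate. After 6 hr at 37 C, luciferase luminescence read after 30 min at room temperature.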

Results filed as inconclusive are left out. Unmarked numbers belong to inactive results. Activity calls are given as the source filed them. Unless noted, calls come from the whole dose curve; as a rule, active = well fitted curve in the direction sought with a large enough effect in the repeat runs; inconclusive = weak or mixed curves; inactive = no such curve, though single readings can be large; an effect the other way counts as inactive or inconclusive.

Retinoic acid receptor RXR-alpha (Homo sapiens), sequence (P19793 whole entry, looked up): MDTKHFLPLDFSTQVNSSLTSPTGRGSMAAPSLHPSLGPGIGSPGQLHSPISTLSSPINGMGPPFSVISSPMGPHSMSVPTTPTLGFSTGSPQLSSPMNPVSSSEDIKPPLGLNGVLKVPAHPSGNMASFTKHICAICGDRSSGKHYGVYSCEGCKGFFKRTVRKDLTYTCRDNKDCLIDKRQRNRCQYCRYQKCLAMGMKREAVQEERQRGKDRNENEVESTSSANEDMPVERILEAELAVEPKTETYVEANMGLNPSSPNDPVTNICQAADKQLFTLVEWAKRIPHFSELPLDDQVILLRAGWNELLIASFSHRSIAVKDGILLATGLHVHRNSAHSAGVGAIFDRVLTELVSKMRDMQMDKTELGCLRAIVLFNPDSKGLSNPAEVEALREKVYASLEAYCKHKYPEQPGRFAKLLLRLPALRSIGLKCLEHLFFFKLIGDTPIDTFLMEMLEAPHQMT

As to `Oc1cc(Cl)cc(Cl)c1Cl`, the Potency entry in test [1], in test [2], in [3], in test [4], in test [5] and in test [6] was “inactive” each time. In addition, the Potency result in test [7], in test [8] and in test [9] was “inactive” each time.
`[Cu+]`: the Potency result in test [1], in test [2], in test [3], in test [4], in test [5] and in test [6] was “inactive” in each case. Moreover, the Potency entry in [7] and in [8] was “inactive” throughout.
On to `O=C1C(c2[nH]c3ccc(S(=O)(=O)O)cc3c2O)=Nc2ccc(S(=O)(=O)O)cc21`, for which the Potency entry in test [10], in test [1], in [2], in test [3], in test [4] and in test [11] was “inactive” each time. Further, the Potency entry in test [5], in [12], in test [7] and in test [13] was “inactive” in each case.
Regarding `OC12N=C(c3ccccc3)SC1Cc1cc(Cl)ccc12` (centres undefined), the Potency entry in [10], in test [1], in [2], in [3], in test [4] and in test [11] was “inactive” throughout. Moreover, the Potency result in test [5], in test [8] and in [13] was “inactive” each time. The values for the Potency in test [7] and in [9] were 54.9 µM (active) and 1.22 µM (active), respectively.
For `Cc1cc(C(C#N)c2ccc(Cl)cc2)c(Cl)cc1NC(=O)c1cc(I)cc(I)c1O` (centres undefined), the Potency result in [10], in test [1], in test [2], in test [3], in [4] and in test [5] was “inactive” each time. Moreover, in test [8], the Potency entry is “inactive”. Further, the Potency in test [11] was 29.8 µM (active).
Regarding `C[Si](Cl)(c1ccccc1)c1ccccc1`, the Potency entry in test [10], in test [1], in test [2], in [3], in test [4] and in test [11] was “inactive” throughout. Also, the Potency result in test [5], in [6], in test [7] and in test [8] was “inactive” throughout.
For `Nc1cc(Cl)c(O)c(Cl)c1`, the Potency result in test [10], in test [1], in [2], in test [3], in test [4] and in test [7] was “inactive” each time. For the same compound, the Potency result in test [8] was “inactive”. Also, the Potency in test [11] is 68.6 µM (active).
On to `CN1CCCCC1CCN1c2ccccc2Sc2ccc(S(C)=O)cc21` (centres undefined), for which the Potency entry in test [10], in test [1], in test [2], in test [3], in test [4] and in test [5] was “inactive” throughout. For the same compound, the Potency entry in [6], in [7], in [8] and in [9] was “inactive” in each case. Besides, in test [11], the Potency was 29.8 µM (active).
Take `CCCCCCCCCCCCOC(=O)c1ccc(O)cc1`: the Potency entry in [1], in test [2], in test [3], in test [4], in [11] and in test [6] was “inactive” throughout. Also, the Potency entry in test [7] and in [8] was “inactive” in each case. Moreover, the Potency in test [5] is 55.4 µM (active).
For `[Cl][Pt-2]([Cl])([Cl])[Cl]`, the Potency entry in test [2], in test [3], in test [4], in [11], in [5] and in test [7] was “inactive” in each case. Further, the Potency result in [8] and in [9] was “inactive” each time.
Turning to `CC[C@H](C)COC(=O)/C=C/c1ccc(N=Cc2ccc(OC)cc2)cc1`, the Potency entry in test [2], in [3], in test [4], in test [11] and in test [13] was “inactive” throughout. Moreover, the Potency in test [9] is 1.22 µM (active).
Regarding `COC1=C(OC)C(=O)C(CCCCCCCCCCO)=C(C)C1=O`, the Potency was 23.9 µM (active) in test [1] and 18.8 µM (active) in [11]. The Potency entry in test [2], in test [3], in test [4], in [7], in [8] and in test [13] was “inactive” throughout. Moreover, in test [9], the Potency entry was “inactive”.
For `COc1cc2nc(N3CCN(C(=O)c4ccco4)CC3)nc(N)c2cc1OC`, the Potency result in test [2], in [3] and in test [4] was “inactive” throughout. Also, in test [5], the viability change, negative = cytotoxic is -7.1% [at 15.8 µM]. Also, the activation in test [12] was 3.7% [at 15.8 µM]; in test [6] it was -11.7% [at 15.8 µM]. Also, the activity change, negative = cytotoxicity in test [8] was -9.47% [at 19 µM].
